Sampled rows, rich in hits. Any-hit rate of the full collection: about 18%.
DT40 TDP1 CPT: qHTS for Inhibitors of human tyrosyl-DNA phosphodiesterase 1 (TDP1): qHTS in cells in presence of CPT | AID 686979, 2013 | chicken DT40 Tdp1-/-;hTDP1 cells + 20 nM CPT, ATP luminescence, 48 h | Potency, µM (highest dose often 46.2 µM), for inactives: at the top dose activity change, negative = growth inhibition, usual class: inhibitors | actives 12% (n = 420,000); further: nearly all actives have a fitted effect of over 55% in size
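Chicken DT40 Tdp1-/- cells stably complemented with human TDP1 were seeded at 400 cells/well in medium containing 20 nM camptothecin, exposed to pin-transferred compounds, and grown at 37 °C for at least 48 hr. Viability was read as ATP luminescence.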
DT40 TDP1 no CPT: qHTS for Inhibitors of human tyrosyl-DNA phosphodiesterase 1 (TDP1): qHTS in cells in absence of CPT. Potency, µM (titrated, usually from 46.2 µM), for inactives: at the highest dose activity change, negative = growth inhibition, usual class: inhibitors. DT40 Tdp1-/- hTDP1 cells, no CPT, ATP luminescence, 48 h. actives 15% (n = 420,000); further: nearly all actives have a fitted effect of over 55% in size
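Cells were dispensed at 400 per well, compounds added by pin tool, plates incubated ≥48 hr at 37 °C, then CellTiter-Glo added for 30 min at room temperature before luminescence reading. Line: DT40 Tdp1-/- complemented with hTDP1; camptothecin omitted.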
PLK1 PBD block: qHTS for Inhibitors of PLK1-PDB (polo-like kinase 1 - polo-box domain): Primary Screen; Serine/threonine-protein kinase PLK1 (Homo sapiens), P53350; Plk1 PBD binding of FITC phosphopeptide, fluorescence polarization; Potency, µM, for the others: max response, negative = inhibition, actives largely listed as inhibitors; actives 2.8% (n = 360,000); AID 720504, 2013; further: series mostly up to about 57 µM; nearly all actives have a fitted effect of over 65% in size
TDP1 block: qHTS Assay for Inhibitors of Tyrosyl-DNA Phosphodiesterase (TDP1) | Tyrosyl-DNA phosphodiesterase 1 (Homo sapiens), Q9NUW8 | recombinant TDP1, AlphaScreen DNA substrate cleavage | Potency, µM (doses to about 130 µM), for inactives: at the top dose activity change, negative = inhibition, hits mostly inhibitors | actives 0.28% (n = 350,000) | AID 485290, 2010; further: nearly all actives have a fitted effect of over 40% in size
Target sequence (Q9NUW8 whole entry, looked up): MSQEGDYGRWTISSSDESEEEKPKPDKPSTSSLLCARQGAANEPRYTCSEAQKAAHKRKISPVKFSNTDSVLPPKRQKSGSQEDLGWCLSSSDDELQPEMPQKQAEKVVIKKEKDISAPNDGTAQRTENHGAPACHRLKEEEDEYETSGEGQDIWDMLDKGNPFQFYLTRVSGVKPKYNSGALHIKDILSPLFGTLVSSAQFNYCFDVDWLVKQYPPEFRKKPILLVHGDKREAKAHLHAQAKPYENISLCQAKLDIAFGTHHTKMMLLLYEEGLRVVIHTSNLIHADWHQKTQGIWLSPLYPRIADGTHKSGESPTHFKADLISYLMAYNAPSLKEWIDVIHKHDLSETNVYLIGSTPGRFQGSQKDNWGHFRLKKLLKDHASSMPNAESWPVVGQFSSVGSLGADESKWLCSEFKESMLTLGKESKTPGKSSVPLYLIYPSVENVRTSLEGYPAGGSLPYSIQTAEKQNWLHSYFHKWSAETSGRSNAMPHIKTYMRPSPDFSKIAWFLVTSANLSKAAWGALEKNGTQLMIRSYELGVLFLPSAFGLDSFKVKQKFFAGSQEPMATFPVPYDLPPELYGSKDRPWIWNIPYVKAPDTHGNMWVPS
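E. coli-derived human Tdp1, 1 nM final. Cpd preinc 15 min RT; substrate 15 nM final, 5 min RT; AS bead mix 10 ug/ml final, 10 min RT. Signal loss = tyrosine-FITC cleavage. No-enzyme wells = max signal.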
VDR inhibitor: Inhibitors of the vitamin D receptor (VDR): qHTS; Vitamin D3 receptor (Homo sapiens), P11473; VDR-SRC2-3 peptide fluorescence polarization, 2 h; Potency, µM, inactives show max response, negative = inhibition, actives largely listed as inhibitors; actives 0.93% (n = 400,000)
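Inhibition of the VDR/SRC2-3 peptide interaction is quantified by fluorescence polarization. Compounds (23 nl, pintool) incubate with the reagents for 2 hours at ambient room temperature.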
KAT2A inh: qHTS Assay for Inhibitors of GCN5L2; GCN5L2 HAT assay, ThioGlo1 CoA-SH fluorescence; actives 0.21% (n = 390,000); AID 504327, 2011; Histone acetyltransferase KAT2A (Homo sapiens), Q92830; Potency, µM (series often up to 58.9 µM), for the others: top-dose activity change, negative = inhibition, hits mostly inhibitors
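Enzyme at 20nM final was mixed with library compounds for 15 min at room temperature. Peptide H3(1-25) at 75uM, acetyl-CoA at 70uM and ThioGlo1 at 50uM were then added. Plates were read immediately and after 20 min (Ex340nm/Em540nm).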
An asterisk follows results filed as active; u = inconclusive; x = not tested or not shown; [ ] = another dose, or the depositor's remark. The call rests on the fitted dose curve; in most records, active means well fitted curve in the direction sought with a large enough effect; inconclusive means small, poorly fitted or top-dose-only effect, or another doubt; inactive means no such curve, though single readings can be large; an effect the other way counts as inactive or inconclusive. On the % scale 0 is the no-effect control and ±100 the full control effect; potency means the concentration at half of the fitted maximal effect.

SMILES	DT40 TDP1 CPT	DT40 TDP1 no CPT	PLK1 PBD block	TDP1 block	VDR inhibitor	KAT2A inh
CCc1ccc(NC(=O)N2CCN(c3nnc(C)c4c(C)n(-c5ccc(Cl)cc5)nc34)CC2)cc1	u	23µM*	x	x	13%	3%
Cc1cc(C)c(C(=O)N2CCCC(N3CCN(c4ccc(F)cc4)CC3)C2)o1 (centres undefined)	u	16µM*	7%	11%	10%	-5%
COc1ccc(NC(=O)C2CCCO2)cc1 (centres undefined)	2%	18%	1%	2%	11%	-2%
CCCCN(C)C(=O)c1ccc2c(=O)n3nc(Nc4cc(C)ccc4C)sc3nc2c1	13µM*	12µM*	x	3%	4%	-8%
Cn1c(C(=O)NCCc2c[nH]c3ccccc23)cc2sccc21	u	u	-2%	10%	-8%	-8%
CCc1ccc(-c2cc(C)no2)cc1S(=O)(=O)N1CCC(C)CC1	u	23µM*	-5%	-8%	-3%	-12%
Cc1ccc(-n2nnc3c(=O)oc4ccccc4c32)cc1	5.8µM*	21µM*	-1%	2%	-3%	-4%
CCNc1nc(NC(C)(C)C)nc(SCC(N)=O)n1	-1%	-18%	-10%	5%	3%	4%
COc1ccccc1-c1cncnc1N1CCN(C)CC1	-2%	-19%	x	x	u	-5%
O=S(=O)(Oc1ccccc1-c1ccccc1)c1ccccc1	-30%	u	-14%	x	-14%	x
O=C(c1ccc(S(=O)(=O)N2CCCCCC2)cc1)N1CCC(CN2C(=O)c3cccc4cccc(c34)C2=O)CC1	u	21µM*	1%	6%	12%	1%
O=C(Cn1ncc2c3ccccc3n(Cc3ccc(Cl)cc3)c2c1=O)NC1CCCCCC1	3%	-20%	x	3%	6%	-3%
CCC1CCc2sc(C(=O)OCC(=O)N(CCOC)c3c(N)n(Cc4ccccc4)c(=O)[nH]c3=O)cc2C1 (centres undefined)	u	u	3%	x	0%	0%
O=C(O)C1=C[C@@H](c2coc3ccccc3c2=O)C[C@@H](OCCCCO)O1	12%	5%	-5%	5%	-9%	2%
CC(C)OCCCN1C(=O)c2[nH]nc(-c3ccccc3O)c2C1c1ccc(OCc2ccccc2)cc1 (centres undefined)	15µM*	12µM*	x	11%	10%	-21%
CCOC(=O)c1c(C)c(C(=O)Nc2ccc(N(C)C)cc2)c(C)n1CC	7.3µM*	4.6µM*	-4%	2%	u	1%
CC1=NN(c2ccccc2)C(=O)C1C(=S)SC1CC(=O)NC1=O (centres undefined)	u	29µM*	11µM*	x	x	x
CCCC(=O)N1CCC1(C)C(=O)Nc1ccc(OC(F)F)cc1 (centres undefined)	-1%	-24%	0%	x	x	x
Cc1ccccc1CCNC(=O)Cn1ccc2cc(S(=O)(=O)N3CCCC3)ccc21	18µM*	u	-22%	2%	-19%	-3%
Cc1ccccc1NC(=O)Cn1nnc(C(=O)NCc2cccs2)c1N	9.2µM*	6.5µM*	x	5%	-19%	-2%
CCc1ncc(CN2CCC(C(=O)Nc3cccc(-c4cscn4)c3)CC2)cn1	u	u	-7%	6%[56.1 µM]	1%	0%
COc1ccc(C(=O)OCCc2ccc(O)cc2)cc1	-14%	-14%	3%	0%	3%	-2%
Clc1ccc(-c2nnc(-c3ccc(Br)cc3)c(N3CCSCC3)n2)cc1	12µM*	12µM*	0%	3%	18%	2%
